ATXN2 expr inh: Primary qHTS for Inhibitors of ATXN expression; 360,000 tested, 0.72% active; Potency, µM (titrated, usually from 57 µM), without a hit: at the top dose activity change, negative = inhibition, hits mostly inhibitors; HEK-293 ATXN2-luciferase reporter, luminescence, 24 h; AID 1745845, 2022; note: % is set by controls: 0 for no effect and ±100 for the full control effect; nearly all actives have a fitted effect of over 55% in size
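qHTS (up to 57 uM final) was run with 24 h compound exposure of reporter cells at 37 °C. Each well was multiplexed: SteadyGlo luminescence measured ATXN2-luciferase expression after a fluorogenic Gly-Phe-AFC viability readout (25 uM final).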
KB-3-1 tox: qHTS assay for MDR1-selective chemotherapeutics: Primary screen using the parental adenocarcinoma cell KB-3-1 | KB-3-1 viability, CellTiter-Glo ATP luminescence, 72 h | 400,000 tested, 1.4% active | Potency, µM (highest dose often 46.1 µM), usual class: cytotoxic; note: % is set by controls: 0 for no effect and ±100 for the full control effect; nearly all actives have a fitted effect of over 60% in size
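Cytotoxicity measured as CellTiter-Glo luminescence after 72 h at 37 C. Compound titrations were pinned onto drug-naive KB-3-1 parental adenocarcinoma cells grown in DMEM with 10% FBS, and normalized data fitted to concentration-response curves.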
S2 tox: Viability Counterscreen for Primary qHTS for Inhibitors of ATXN expression | Potency, µM (doses to about 56.7 µM), hits mostly cytotoxic | S2 cells (HEK-293 line with an ATXN2-luciferase reporter) viability, CellTiter-Fluor protease fluorescence, 24 h | 400,000 tested, 0.49% active; note: nearly all actives have a fitted effect of over 40% in size
KB-V1 cytotox: qHTS assay for MDR1-selective chemotherapeutics: Primary screen using the drug-selected MDR subline cells KB-V1; KB-V1 MDR cells viability, CellTiter-Glo, 72 h; 400,000 tested, 3.4% active; Potency, µM (top dose mostly 46.1 µM), hits mostly cytotoxic; AID 1347076, 2019; note: % is set by controls: 0 for no effect and ±100 for the full control effect; nearly all actives have a fitted effect of over 60% in size
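Luminescent ATP read-out (CellTiter-Glo, 10 min) measures survival of drug-selected KB-V1 MDR cells after 72 h, 37 degrees C compound exposure. Medium: phenol-red-free DMEM, 10% FBS. Values from fitted concentration-response curves.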
HT1080 IDH1KD tx: qHTS for induction of synthetic lethality in tumor cells producing 2HG: qHTS for the HT-1080-IDH1KD cell line; Potency, µM (titrated, usually from 46.1 µM), for inactives: at the highest dose activity, negative = toxicity, most hits filed as cytotoxic; AID 686971, 2013; 360,000 tested, 2% active; HT-1080 IDH1 knockdown viability, ATP luminescence, 48 h;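 note: 0% = DMSO wells and -100% = cell-free medium wells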
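IDH1KD HT-1080 cells, 750/well, RPMI + 5% FBS; compound pinned after 2 h settling; 48 h, 37 °C; CellTiter-Glo luminescence; % activity normalised to DMSO and no-cell wells; curves fitted, classed by r2 and efficacy.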
HT1080-NT tox: qHTS for induction of synthetic lethality in tumor cells producing 2HG: qHTS for the HT-1080-NT fibrosarcoma cell line; 360,000 tested, 1.6% active; Potency, µM (top dose mostly 46.1 µM), without a hit: at the top dose activity, negative = less viability, actives largely listed as cytotoxic; HT-1080-NT fibrosarcoma viability, CellTiter-Glo ATP luminescence, 48 h;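 note: NT is the 2HG producing partner of a matched IDH1 knockdown line; 0% = DMSO-treated cells and -100% = media-only wells without cells; nearly all actives have a fitted effect of over 55% in size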
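Viability of the 2HG-overproducing fibrosarcoma line after 48 hours of compound exposure at 37 degrees C was determined by luminescence with CellTiter-Glo, and concentration-effect curves were then fitted and categorized.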
An asterisk follows results filed as active; i = inactive; ? = inconclusive; . = no result shown; [ ] = another dose, or the depositor's remark. In the library only some 6.2% were active in any assay of this set; here they are far more common. Calls come from the whole dose curve; as a rule, active = well fitted curve in the direction sought with a large enough effect; inconclusive = small, poorly fitted or top-dose-only effect, or another doubt; inactive = no such curve, though single readings can be large; an effect the other way counts as inactive or inconclusive. Potency is the fitted concentration of half-maximal effect.

SMILES	ATXN2 expr inh	KB-3-1 tox	S2 tox	KB-V1 cytotox	HT1080 IDH1KD tx	HT1080-NT tox
COc1ccc(Nc2cc(C)nc3ccccc23)cc1	-22.2%	i	?	i	11.2µM*	-24.1%
CC1(C)CC(=O)C(=Cc2cn(-c3ccccc3)nc2-c2ccccc2)C(=O)C1	.	i	?	?	15.1%	2.3%
Cc1cc(N2CCN(C)CC2)nc2ccc(NC(=O)c3ccc(C(C)(C)C)cc3)cc12	?	?	15.8µM*	?	.	.
CCOC(=O)c1c(C)[nH]c(C)c1C(=O)Cn1nnc(-c2ccccc2C)n1	-17.4%	i	i	16.4µM*	-20.6%	-5.0%
Cc1nc2c(OCc3ccc(C(F)(F)F)cc3)cccn2c1N(C)C(=O)CCC1CCCC1	31.6µM*	?	?	?	?	?
NC(COCc1ccccc1)c1csc(Nc2cc(Oc3ccccc3)ncn2)n1 (stereo not given)	?	i	?	?	?	23.1µM*
CC1CCCCC1NC(=O)/C(C#N)=C/c1ccc2c(c1)OCCO2 (stereo not given)	12.4%	18.4µM*	i	?	-8.7%	-13.7%
CCNC(=O)[C@@H]1CCCN1C(=O)[C@H](CCCN=C(N)N)NC(=O)[C@H](CC(C)C)NC(=O)CNC(=O)[C@H](Cc1ccc(O)cc1)NC(=O)[C@H](CO)NC(=O)[C@H](Cc1c[nH]c2ccccc12)NC(=O)[C@H](Cc1cnc[nH]1)NC(=O)[C@@H]1CCC(=O)N1	11.2%	.	i	.	.	.
COc1ccc(N(CC(=O)Nc2cc(C)ccc2OC)S(=O)(=O)c2c(C)noc2C)cc1	-35.0%	?	i	9.2µM*	?	?
CCOc1cc(/C=C2/SC(=O)N(CC(=O)N3CCc4ccccc4C3)C2=O)ccc1OCC(=O)O	6.7%	i	i	i	-4.3%[9.24 µM]	13.8%
CN1N/C(=C\c2ccccc2)N=C2C(=O)N(C)C(=O)N=C21	.	i	.	i	.	.
Cc1ccc(Nc2cc(C)nc3c(C)cccc23)cc1	-4.0%	?	i	8.2µM*	?	?
O=S(=O)(Nc1ccc(N=Nc2ccccc2)cc1)c1ccccc1	?	i	?	3.26µM*	-15.3%	15.2%
N=C(N)SCc1cccc2c(=O)cc(-c3ccccc3)oc12	.	?	.	i	.	.
COc1ccc(-c2cc3c(=O)n(CC(=O)Nc4cc(F)ccc4F)ccn3n2)cc1OC	7.1%	?	i	i	.	.
C=CC[C@@H](CC(=O)N(CCO)Cc1ccccc1)C(=O)N[C@H](COC(=O)[C@@H](CC=C)CC(=O)OC(C)(C)C)Cc1c[nH]c2ccccc12	?	i	.	i	-25.2%	-25.9%
COc1ccc(NC(=O)c2cc(C(C)C)on2)cc1OC	33.0%	i	i	20.6µM*	-2.4%	12.8%
CCCSCCCNC(=O)CN1C(=O)COc2ccc(S(=O)(=O)N3CCC(C)CC3)cc21	4.0%	i	i	?	.	.
O=C(C1CC12CCN(Cc1cccc3cccnc13)CC2)N1CCN(Cc2cccs2)CC1 (stereo not given)	.	.	i	.	.	.
CN(C)c1ccc(/C=C2\C=Cc3ccccc32)c(F)c1	.	i	.	i	.	.
CC(C)C(C)C=CC(C)C1CCC2C3=CC=C4CC(O)CCC4(C)C3CCC21C (stereo not given)	3.7%	.	.	.	.	.
NC(CO)c1csc(NC(=O)Nc2ccccc2Cc2ccccc2)n1 (stereo not given)	1.4%	i	i	i	-12.0%	-2.4%
CCOC(=O)C1CCCN(C(=O)c2cnn(-c3ncc4c(n3)-c3ccccc3CC4)c2C)C1 (stereo not given)	.	.	i	.	.	.
Cn1nnnc1NN=Cc1ccccc1	.	i	i	18.4µM*	2.2%	14.1%
COc1cc(OC)cc(C2=Cc3ccccc3C(CC(C)=O)N2c2ccc(-c3cccs3)cc2)c1 (stereo not given)	12.4%	?	i	i	2.5%	0.0%
SMILES	ATXN2 expr inh	KB-3-1 tox	S2 tox	KB-V1 cytotox	HT1080 IDH1KD tx	HT1080-NT tox
Cc1ccc(CN2CCc3c(OCc4ccc(F)cc4)cccc3C2=O)cc1	-32.5%	?	i	5.8µM*	-18.3%	-20.9%
CCCCCCc1cc2cc(S(=O)(=O)c3ccc(F)c(Cl)c3)c(=O)oc2cc1O	?	i	.	14.6µM*	?	16.4µM*
COc1ccccc1C1CC(c2c(-c3ccccc3)c3cc(Cl)ccc3[nH]c2=O)=NN1S(C)(=O)=O (stereo not given)	?	?	?	?	?	25.9µM*
COc1ccc(CNC(=O)C(Cc2ccccc2)NS(=O)(=O)c2ccc3c(c2)CCN3C(C)=O)cc1 (stereo not given)	8.2%	i	i	i	.	.
C=CCc1cccc(/C=N/NC(=O)c2ccccc2OC)c1O	?	i	i	i	16.4µM*	?
COc1ccc(/C=C2\SC(=O)N(CCNC(=O)Cc3coc4cc(OC)ccc34)C2=O)cc1	28.5%	?	i	5.8µM*	-6.5%	-9.8%
CCCOc1ccc(C(=O)NNC(=S)NC(=O)c2ccco2)cc1	?	9.2µM*	i	i	23.1µM*	?
CCc1cc(C(=O)Nc2cc(S(=O)(=O)N(CC)CC)ccc2N2CCN(C)CC2)sc1C	-4.4%	i	i	i	-7.1%	-9.1%
COc1ccccc1CNC(=O)Cn1c(-c2cccs2)cc2cc(F)ccc21	-4.6%	i	i	i	.	.
Cc1cccc(N2CCN(C(=O)c3ccccn3)CC2C)c1 (stereo not given)	-4.8%	i	?	?	17.5%	?
CCCc1cc(=O)[nH]c(SCC(=O)Nc2cc(S(=O)(=O)N3CCOCC3)ccc2Cl)n1	2.1%	i	i	i	?	?
CCCC(=O)Nc1ccc2c(c1)nc(CN1CCN(C(=O)OCC)CC1)n2CC	2.3%	3.26µM*	i	i	?	?
Cc1nn2c(CN(C(=O)COc3ccccc3)c3ccccc3)nnc2c2ccccc12	2.2%	?	i	4.61µM*	-0.8%	-4.5%

Compound activity as filed in PubChem BioAssay.
